GLS inhibitor: qHTS for Inhibitors of Glutaminase (GLS) | Glutaminase kidney isoform, mitochondrial (Homo sapiens), O94925 | GLS enzymatic activity, qHTS titration | Potency, µM (highest dose often 45.5 µM), for inactives: at the top dose activity change, negative = inhibition, actives largely listed as inhibitors | hit rate 0.21% among 410,000 | AID 624170, 2012; further: on the % scale 0 is the no-effect control and ±100 the full control effect
Target sequence (O94925 whole entry, looked up, canonical isoform): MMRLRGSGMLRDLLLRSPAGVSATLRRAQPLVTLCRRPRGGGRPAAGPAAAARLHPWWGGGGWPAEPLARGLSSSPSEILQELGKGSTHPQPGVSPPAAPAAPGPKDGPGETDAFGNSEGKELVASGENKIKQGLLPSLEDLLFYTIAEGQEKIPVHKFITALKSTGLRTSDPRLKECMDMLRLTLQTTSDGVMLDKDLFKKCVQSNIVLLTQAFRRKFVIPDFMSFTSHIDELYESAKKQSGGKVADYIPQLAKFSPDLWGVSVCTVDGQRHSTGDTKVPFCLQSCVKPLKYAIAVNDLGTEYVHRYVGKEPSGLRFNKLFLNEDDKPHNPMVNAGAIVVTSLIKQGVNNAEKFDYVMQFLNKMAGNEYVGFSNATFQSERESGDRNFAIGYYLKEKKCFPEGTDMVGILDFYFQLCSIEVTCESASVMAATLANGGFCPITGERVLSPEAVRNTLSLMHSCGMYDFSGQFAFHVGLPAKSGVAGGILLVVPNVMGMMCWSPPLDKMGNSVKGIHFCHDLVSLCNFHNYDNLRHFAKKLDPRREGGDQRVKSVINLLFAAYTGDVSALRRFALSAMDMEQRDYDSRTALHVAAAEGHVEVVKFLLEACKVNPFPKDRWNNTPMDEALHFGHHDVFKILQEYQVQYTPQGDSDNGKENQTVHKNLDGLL
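Two-point fluorescence kinetic (t0, 30 min RT) for hKGA; glutamate detected via glutamate oxidase–HRP–Amplex Red. Substrate: 1 mM L-glutamine solution; buffer 45 mM KH2PO4, pH 8.2.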
JMJD2A Tudor: qHTS Assay for Inhibitors of JMJD2A-Tudor Domain; Lysine-specific demethylase 4A (Homo sapiens), O75164; AlphaScreen JMJD2A-Tudor / H3K4me3 peptide binding; Potency, µM (highest dose often 114 µM), for the others: at the top dose activity change, negative = inhibition, hits mostly inhibitors; hit rate 4.4% among 390,000; further: on the % scale 0 is the no-effect control and ±100 the full control effect; nearly all actives have a fitted effect of over 50% in size
HP1b binding inh: HTS for Inhibitors of HP1-beta Chromodomain Interactions with Methylated Histone Tails; hit rate 0.56% among 390,000; Potency, µM (titrated, usually from 114 µM), for the others: top-dose activity change, negative = inhibition, most hits filed as inhibitors; AlphaScreen HP1-beta / biotin-H3K9me3 peptide binding; AID 540317, 2011; Chromobox protein homolog 1 (Homo sapiens), P83916; further: nearly all actives have a fitted effect of over 70% in size
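AlphaScreen: HP1-beta (50 nM) preformed 30 min with biotin-H3(1-18)K9me3 peptide (50 nM) in PBS pH 7.4, 0.01% Tween-20. Compound added for 30 min at RT, then streptavidin donor/nickel chelate acceptor beads (10 ug/mL) for 30 min.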
G9a inh: qHTS Assay for Inhibitors of Histone Lysine Methyltransferase G9a; Histone-lysine N-methyltransferase EHMT2 (Homo sapiens), Q96KQ7; G9a H3K9 monomethylation, AlphaScreen, 2 h; Potency, µM (titrated, usually from 102 µM), inactives show at the top dose activity, negative = inhibition, most hits filed as inhibitors; hit rate 8.8% among 350,000; further: on the % scale 0 is the no-effect control and ±100 the full control effect; nearly all actives have a fitted effect of over 75% in size
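Quantitative HTS format: methyltransferase activity on a biotin-tagged H3K9 peptide is measured by AlphaScreen, using a rabbit anti-monomethyl-H3K9 antibody with streptavidin donor and anti-IgG acceptor beads. Final levels are 20 nM enzyme, 500 nM peptide, 20 uM SAM; 2 h RT.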
BAZ2B block: qHTS Assay for Inhibitors of BAZ2B; Bromodomain adjacent to zinc finger domain protein 2B (Homo sapiens), Q9UIF8; AlphaScreen BAZ2B-H3K14Ac peptide displacement; Potency, µM (series often up to 114 µM), for the others: top-dose activity change, negative = inhibition, most hits filed as inhibitors; hit rate 4.4% among 360,000; further: on the % scale 0 is the no-effect control and ±100 the full control effect; nearly all actives have a fitted effect of over 60% in size
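Protein-peptide AlphaScreen: BAZ2B 50 nM, b-H3K14Ac 50 nM, 1x PBS pH 7.4 + 0.01% Tween-20. Preincubation 30 min RT; cpd 30 min RT (top 110 uM); beads 20 min RT, light-protected.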
Starred values were filed as active, the others as inactive; ? = inconclusive; · = not tested or not shown; [ ] = remark or other dose. Rows were chosen to be rich in hits. Some 10% of all compounds tested hit in one or more screens of this group. The call rests on the fitted dose curve; in most records, active means well fitted curve in the direction sought with a large enough effect; inconclusive means small, poorly fitted or top-dose-only effect, or another doubt; inactive means no such curve, though single readings can be large; an effect the other way counts as inactive or inconclusive. Potency means the concentration at half of the fitted maximal effect.

SMILES	GLS inhibitor	JMJD2A Tudor	HP1b binding inh	G9a inh	BAZ2B block
COc1ccc(CCNC(=O)c2ccc(OCC(=O)N3CCOCC3)c(OC)c2)cc1OC	9.0%	-1.4%	23.5%	·	11.1%
CCC(C)c1ccc(C(C)NC(=S)NC2CCCCC2)cc1 (configuration not stated)	-2.3%	-9.5%	36.9%	·	-4.2%
Cc1ccc(NC(=O)COc2coc(CN3CCc4ccccc4C3)cc2=O)c(C)c1	0.7%	-13.8%	39.6%	50.1µM*	-28.7%
COCc1n[nH]c(=S)n1-c1ccccc1	16.9%	39.8µM*	38.0%	39.8µM*	2.4%
Cc1nc(CCNC(=O)CC2C(=O)NCCN2Cc2ccccc2)nc2c1CCC2 (configuration not stated)	-1.8%	-25.7%	16.3%	50.1µM*	-34.3%
COc1cccc(-c2nc(NCc3ccccc3)c3ccccc3n2)c1O	9.5%	-24.3%	18.6%	-33.2%	-17.8%
CC(=O)c1cccc(NC(=S)NC(=O)c2cccc(Cl)c2)c1	14.2%	-24.0%	-7.3%	4.9%	-4.4%
CN1CCN(c2ncc3c(n2)CCN(Cc2ccccc2Cl)C3)CC1	7.1%	79.4µM*	-10.4%	?	?
CCOc1cc(/C=N/NC(=O)CNc2cccc(C)c2)ccc1OC(=O)c1ccccc1	14.6%	?	-3.2%	6.3%[12.7 µM]	?
COc1cc(-c2nnc(SCC(=O)N3CCOCC3)o2)cc(OC)c1OC	1.4%	-27.7%	9.1%	39.8µM*	-5.3%
Cc1cc(C)n(CC(O)Cn2c(C)c(C)c3ccccc32)n1 (configuration not stated)	14.6%	3.55µM*	?	12.6µM*	35.5µM*
CCn1c(SCC(=O)Nc2sc3c(c2C#N)CCC(C(C)(C)C)C3)nnc1-c1ccco1 (configuration not stated)	10.1%	-21.1%	7.5%	-32.7%	1.6%
O=C(Nc1ccc2oc(-c3ccncc3)nc2c1)c1ccc(Br)o1	7.2%	-14.1%	-2.6%	31.6µM*	-18.6%
Cc1ccc(S(=O)(=O)N2CCCC2CNC(=O)C(=O)NCc2ccc3c(c2)OCO3)cc1 (configuration not stated)	12.7%	·	·	·	·
Cc1c(C(=O)OCC[N+]2(C)CCCCC2)oc2ccccc12	1.6%	-8.5%	-21.6%	28.2µM*	-21.3%
O=C(N/N=C/c1ccc[nH]1)c1cc2ccccc2cc1O	12.8%	?	-1.8%	79.4µM*	39.8µM*
Cc1ccc(Cl)c(OCCCN(C)Cc2ccccc2)c1	-29.2%	1.12µM*	44.7µM*	1.78µM*	31.6µM*
C#CCN(C[C@@H]1[C@@H](OC(=O)NCc2ccccc2)[C@@H](OC(=O)NCc2ccccc2)CN(C(=O)OC(C)C)N1C(=O)OC(C)C)S(=O)(=O)c1ccc(C)cc1	7.2%	·	·	·	·
COc1ccc(-c2ccc(SCC(=O)N3CCCC3)nn2)cc1OC	-0.9%	-0.6%	25.1%	?	4.0%
CCCn1c(SCC(=O)NCc2ccc(F)cc2)n[nH]c1=O	2.2%	44.7µM*	-13.6%	1.9%	-12.6%
NC(COCc1ccccc1)c1csc(Nc2ccc(C(F)(F)F)cn2)n1 (configuration not stated)	10.2%	·	·	·	·
CCOc1ccc(C2C(C(=O)c3cccs3)=C(O)C(=O)N2CCN2CCOCC2)cc1 (configuration not stated)	2.2%	-2.0%	46.2%	50.1µM*	-20.8%
CCCNC(=O)C(Cc1ccccc1)NC(=O)c1ccc(-c2ccccc2)cc1 (configuration not stated)	1.4%	-13.6%	69.2%	2.9%[0.501 µM]	-8.7%
Cn1c(C(=O)NCCN2CCN(c3ccccc3F)CC2)cc2c(=O)n(C)c3ccccc3c21	0.8%	-24.6%	-5.6%	44.7µM*	-0.4%
C=CCc1ccccc1OCC(O)CNC1CCCC1 (configuration not stated)	2.0%	14.0%	28.5%	23.1%	14.0%
N#CCSCC(=O)Nc1ccc(Br)cc1	-0.7%	-13.7%	10.7%	10.5%[2.33 µM]	11.2%
COc1ccc(-c2cc(C(F)(F)F)nc(N3CCN(Cc4ccccc4)CC3)n2)cc1OC	3.4%	-23.0%	22.0%	7.7%[12.7 µM]	-37.4%
